PubChem BioAssay AID1159580 (chemical genetic matrix, 2015)
The whole screen tested about 5,500 compounds, of which about 2,000 (36%) were called active. Inconclusive results (about 18%) are left out. Rule as the data show it: active = normalized growth mostly below about 0.91 (no sharp cut-off); inconclusive = no clear call, values can overlap the other calls; inactive = mostly above about 0.92. Some of the results follow.

Assay: chemical genetic growth profiling, strain panel (AID 1159580);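 also: tested at 20 µM; growth read once vehicle control cultures reached saturation at 30 °C; 1 = growth at the plate median or of vehicle wells; lower values mean less growth of the strain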
Conditions: S. cerevisiae deletion strains, growth OD

Measured: normalized growth

COc1cc(OC)c2c(c1)OC(c1ccc(OC)c(OC)c1)C(O)C2 (centres undefined)
inactive: locus YBR021W, strain FUR4, stronger effect = lower value 1.04 | locus YBR229C, strain ROT2, stronger effect = lower value 1.01 | locus YCL029C, strain bik1, stronger effect = lower value 1.03 | locus YDL035C, strain GPR1, stronger effect = lower value 1.08 | locus YDL074C, strain BRE1, stronger effect = lower value 1.11 | locus YDL101C, strain DUN1, stronger effect = lower value 1.02 | locus YDL185W, strain tfp1, stronger effect = lower value 1.03 | locus YDL192W, strain arf1, stronger effect = lower value 1.02 | locus YDR101C, strain arx1, stronger effect = lower value 0.991 | locus YDR162C, strain NBP2, stronger effect = lower value 1.04 | locus YDR318W, strain mcm21, stronger effect = lower value 1.03 | locus YDR388W, stronger effect = lower value 1 | locus YDR502C, strain sam2, stronger effect = lower value 1.03 | locus YER110C, stronger effect = lower value 1.01 | locus YER155C, strain BEM2, stronger effect = lower value 0.999 | locus YER167W, strain BCK2, stronger effect = lower value 1 | locus YGL078C, strain dbp3, stronger effect = lower value 1.03 | locus YGL086W, strain mad1, stronger effect = lower value 1.02 | locus YGL248W, strain PDE1, stronger effect = lower value 1.06 | locus YGR078C, strain PAC10, stronger effect = lower value 1.04 | locus YGR135W, strain pre9, stronger effect = lower value 1.05 | locus YGR252W, strain gcn5, stronger effect = lower value 1.05 | locus YHR030C, strain SLT2, stronger effect = lower value 1.02 | locus YHR079C, strain IRE1 (second series), stronger effect = lower value 1.02 | locus YHR094C, strain hxt1, stronger effect = lower value 1.01 | locus YHR129C, strain ARP1, stronger effect = lower value 1.02 | locus YHR200W, strain rpn10, stronger effect = lower value 1.04 | locus YIL066C, strain RNR3, stronger effect = lower value 1.02 | locus YIL073C, strain SPO22, stronger effect = lower value 1.16 | locus YIL125W, strain kgd1, stronger effect = lower value 1.02 | locus YIR030C, strain dcg1, stronger effect = lower value 1.02 | locus YJL095W, strain BCK1, stronger effect = lower value 1.07 | locus YJL134W, strain LCB3, stronger effect = lower value 1.01 | locus YJL168C, strain set2, stronger effect = lower value 1.01 | locus YJL187C, strain SWE1 (second series), stronger effect = lower value 1.05 | locus YJR043C, strain POL32, stronger effect = lower value 1.06 | locus YKL009W, strain mrt4, stronger effect = lower value 1.04 | locus YKL068W, stronger effect = lower value 0.998 | locus YKL085W, strain MDH1 (second series), stronger effect = lower value 1.01 | locus YKL085W, strain MDH1, stronger effect = lower value 1.01 | locus YKR001C, strain vps1, stronger effect = lower value 1.03 | locus YLR039C, strain RIC1, stronger effect = lower value 1.17 | locus YLR058C, strain SHM2, stronger effect = lower value 1.03 | locus YLR102C, strain apc9, stronger effect = lower value 1.01 | locus YLR268W, strain sec22, stronger effect = lower value 1.01 | locus YLR371W, strain rom2, stronger effect = lower value 1.05 | locus YLR418C, strain cdc73, stronger effect = lower value 1.04 | locus YML016C, strain PPZ1, stronger effect = lower value 1.01 | locus YML032C, strain rad52, stronger effect = lower value 1.02 | locus YML124C, strain tub3, stronger effect = lower value 1 | locus YMR078C, strain ctf18, stronger effect = lower value 1.02 | locus YMR223W, strain ubp8, stronger effect = lower value 1.02 | locus YMR307W, strain GAS1, stronger effect = lower value 1.22 | locus YNL067W, strain RPL9B, stronger effect = lower value 1.01 | locus YNL233W, strain BNI4, stronger effect = lower value 1.05 | locus YNL250W, strain rad50, stronger effect = lower value 1.05 | locus YNL271C, strain bni1, stronger effect = lower value 1.01 | locus YNL298W, strain CLA4, stronger effect = lower value 1.03 | locus YNL307C, strain MCK1, stronger effect = lower value 1.01 | locus YNR052C, strain pop2, stronger effect = lower value 1.05 | locus YOL012C, strain htz1 1.04 | locus YOL147C, strain pex11, stronger effect = lower value 1.03 | locus YOR061W, strain CKA2, stronger effect = lower value 1.01 | locus YOR069W, strain VPS5, stronger effect = lower value 1.02 | locus YOR136W, strain idh2, stronger effect = lower value 1.02 | locus YOR144C, strain elg1, stronger effect = lower value 1.01 | locus YOR184W, strain ser1, stronger effect = lower value 1.02 | locus YOR316C, strain cot1, stronger effect = lower value 1.03 | locus YPL241C, strain CIN2, stronger effect = lower value 1.02 | locus YPR119W, strain clb2, stronger effect = lower value 1.01 | locus YPR141C, strain kar3, stronger effect = lower value 1.02 | locus YPR163C, strain tif3, stronger effect = lower value 1.02 | locus YPR167C, strain met16, stronger effect = lower value 1.04 | strain wtn01, stronger effect = lower value 1.03
